The results in this text go back to PubChem BioAssay AID2107 (National Center for Advancing Translational Sciences (NCATS), 2009).

Screen size: about 240,000 compounds; about 20 (0.008%) were called active. Not shown: some 1% with an inconclusive outcome. A selection follows. Unmarked numbers belong to inactive results. Calls follow the shape of the dose curve; as a rule, active = well fitted inhibition curve with a large enough effect; inconclusive = small, poorly fitted or top-dose-only effect, or effect the other way; inactive = flat fitted curve, though single readings scatter.

Sequence of Alpha-galactosidase A (Homo sapiens) (P06280 32-429 limits assumed): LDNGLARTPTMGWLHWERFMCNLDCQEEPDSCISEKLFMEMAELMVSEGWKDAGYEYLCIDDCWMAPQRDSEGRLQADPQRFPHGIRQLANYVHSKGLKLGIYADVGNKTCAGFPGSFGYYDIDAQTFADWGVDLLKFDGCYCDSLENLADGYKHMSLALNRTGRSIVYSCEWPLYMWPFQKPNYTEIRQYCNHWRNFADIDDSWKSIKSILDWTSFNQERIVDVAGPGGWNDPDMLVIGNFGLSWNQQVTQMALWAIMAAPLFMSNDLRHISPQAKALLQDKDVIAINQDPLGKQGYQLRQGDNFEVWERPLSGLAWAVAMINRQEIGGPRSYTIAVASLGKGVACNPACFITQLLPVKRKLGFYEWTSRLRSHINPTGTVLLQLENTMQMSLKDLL

The target of the test is Alpha-galactosidase A (Homo sapiens) (UniProt P06280). Kind of test: qHTS Assay for Inhibitors and Activators of Human alpha-Galactosidase From Spleen Homogenate.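 Also: 0% = enzyme with vehicle and -100% = no enzyme basal signal.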 As to conditions: 4MU-alpha-Gal fluorescence, 40 min; series mostly up to 80 µM; activity change, negative = inhibition: at the top concentration. The source says:
NIH Chemical Genomics Center [NCGC] NIH Molecular Libraries Probe Production Centers Network [MLPCN] MLPCN Grant: R03 MH084842-01 Assay Submitter (PI): Wei Zheng NCGC Assay Overview: Alpha-galactosidase is a homodimeric glycoprotein that hydrolyzes the terminal alpha-galactosyl moieties from glycolipids and glycoproteins. Deficiency of this enzyme results in Fabry Disease with progressive accumulation of globotriaosylceramide and other glycosphingolipids in vascular endothelial cells that causes renal failure, myocardial infarction and stroke, and premature death in patients. It has been reported that the improper folding and trafficking of alpha-galactosidase resulting from genetic mutations may account for a significant number of Fabry patients. […] We optimized this alpha-galactosidase assay in 1536-well plate format for identification of novel small molecule inhibitors or activators with structures other than the sugar analogs in order to develop new pharmacological chaperones. In particular, this assay is directed towards discovering compounds active in more natural setting, tissue homogenate, that may have been missed by screens of the purified enzyme under more stringent conditions.
NCGC Assay Protocol Summary: This is a fluorogenic enzyme assay with 4-methylumbelliferyl-alpha-D-galactopyranoside as the substrate and human spleen homogenate containing alpha-galactosidase as the enzyme preparation. Upon hydrolysis of this fluorogenic substrate, the resulting product, 4-methylumbelliferone (which excites at 365 nm and emits at 440 nm) can be detected by a fluorescence plate reader. Data were normalized to the controls for basal activity (without enzyme) and 100% activity (with enzyme). The AC50 values were determined from concentration-response data modeled with the standard Hill equation. Assay buffer: 50 mM citric acid (titrated with potassium phosphate to pH 5.0), 0.01% Tween-20 (pH 5.0 is an optimal condition for this enzyme assay) 1536-well assay protocol for the alpha-galactosidase from human spleen homogenate: (1) Add 2 ul/well spleen homogenate (1 ug) (2) Add 23 nL compounds in DMSO solution. The final titration was 0.5 nM to 58 uM. (3) Add 2 ul of substrate (1 mM final) (4) Incubate at 37C for 40 min (5) Add 2 ul stop solution (1M NaOH and 1M Glycine mixture, pH 10) (6) Detect the assay plate in a ViewLux plate reader (PerkinElmer) with Ex=365 nm and Em=440nm. Keywords: Alpha-galactosidase, Fabry Disease, pharmacological chaperone, chaperone therapy, high throughput screening, alpha- galactosidase inhibitor, MLSMR, MLSCN, NIH Roadmap, qHTS and NCGC
(qHTS replaces the single test concentration by a dilution series.)
With `O=C(NCCCO)/C(=C\C=C\c1ccccc1)NC(=O)c1ccccc1Cl`, the “activity change, negative = inhibition” value was 1.56%. For the molecule `COc1ccc(/C=N/Nc2ncnc3sc4c(c23)CCCC4)cc1O`, the “activity change, negative = inhibition” value was 4.96%. For `COc1ccccc1C1C(C#N)=C(N)Oc2c1c(-c1ccccc1)nn2-c1ccccc1` (stereo not given) the value was 6.59%. On to `CC[C@H](C)[C@H](NC(=O)[C@@H](N)CCC(=O)O)C(=O)N[C@@H](CC(C)C)C(=O)N[C@@H](CC(=O)O)C(=O)N[C@H](C(=O)N1CCC[C@H]1C(=O)N[C@@H](CO)C(=O)N[C@H](C(=O)O)[C@@H](C)O)C(C)C`, for which the “activity change, negative = inhibition” value was -4.11%. For `C[C@]1(C(=O)NCCc2c[nH]c3ccccc23)C=C[C@@H](Cc2ccccc2)N1C(=O)c1ccccc1` the value was “inactive”; for `CCC1(CC)C(=O)C2=C3C1[C@H](C(=O)OC)C=C(C(=O)OC)C[C@H]3[C@H]1C(=O)N(Cc3ccccc3)C(=O)[C@H]1[C@H]2C` (stereo not given in full), 6.6%.

As to `COc1ccc2c3c1O[C@H]1C[C@@H](O)C=C[C@@]31CCN(C)C2`, the activity change, negative = inhibition entry is “inactive”. Under `OCCNCc1cccc(OCc2ccccc2Cl)c1` stands -3.03%. On to `CC1=NN(C(=O)c2ccc(Br)cc2)C(O)(c2ccccc2)C1` (stereo not given), for which the “activity change, negative = inhibition” value was 6.29%. Under `Cc1ccc(-c2nn(CC(C)(C)C)c3ncnc(N)c23)cc1` stands -4.25%; under `COc1ccc(-c2c(C)cc3oc(=O)cc(-c4ccccc4)c3c2C)cc1OC`, 1.37% [at 119 µM]. For `COC(=O)Cc1csc(/N=C/c2c(O)n(-c3cccc(C(F)(F)F)c3)c(=O)c3ccccc23)n1`, the “activity change, negative = inhibition” value was 3.19%. Regarding `C/C(CCN1CCCCc2nc(C)c(C)cc21)=N\O[C@@H](C)c1cn([C@@H]2COC[C@@H]2O)nn1`, the activity change, negative = inhibition was 2.02% [at 17.5 µM]. In the case of `Cc1nc(C(=O)NCc2ccccc2)sc1C1(C)CC(c2cccnc2)=NO1` (stereo not given), the “activity change, negative = inhibition” value is 10.3%. For `CCOC(=O)c1cc(C)nc(S(C)(=O)=O)c1C#N`, the “activity change, negative = inhibition” value is 7.86%. For `Cc1cc2oc(=O)cc(-c3ccccc3)c2c(C)c1/C=C/c1ccc(F)cc1` the value was 10.4% [at 119 µM]. For `CCOc1ccc(NC(=O)COc2ccc(C(=O)NC3CCCc4ccccc43)cc2OC)cc1` (stereo not given) the value was 8.14%; for `O=C(COC(=O)c1ccc(Cl)nc1)NCc1ccc2c(c1)OCO2`, 1.1%; for `COc1cc(OC)c2c(C)cc(=O)oc2c1C(CCN1CCCCC1)c1ccc(N(C)C)cc1` (stereo not given), -6.87%. Under `COCCCNC(=S)NCCNc1nc2cc(C)c(C)cc2cc1C#N` stands 10.9%; under `O=C(O)c1ccc(/C=C2/SC(=S)N(c3cccc(C(F)(F)F)c3)C2=O)cc1`, 5.07%.

`CCO[C@@H]1OC(C(=O)NCc2nc3ccccc3[nH]2)=C[C@H](C2CCCCC2)[C@H]1CCCO`: the “activity change, negative = inhibition” value is 2.53%. `C=CCCN(C(Cc1ccccc1)C(=O)OC)S(=O)(=O)c1cc(Br)ccc1Br` (stereo not given): the “activity change, negative = inhibition” value was 0.915%. Under `COc1ccc(CN2CCC(=O)c3ccccc3S2(=O)=O)cc1` stands -16.2%; under `CCOC(=O)C1=C(C)NC2=C(C(=O)CC(C)(C)C2)C1c1ccsc1` (stereo not given), 12.5%. Take `O=C(NCC1CC1)C1(C(F)(F)F)C/C(=C\CCO)CCCO1` (stereo not given): the “activity change, negative = inhibition” value was 6.89%. For `Cc1scc(C(=O)NNC(=S)NCC(C)C)c1C` the value was 1.16%; for `CCCN1CCC(=O)N(C(CSc2ccc(C)cc2)Cc2ccccc2)CC1` (stereo not given), -1.75%; for `Cc1cc(C(=O)OCC(=O)N2c3ccccc3NC(=O)C2(C)C)c(C)n1-c1ccccc1`, 13.9%. Under `O=C1/C(=C\c2ccccc2Cl)SC(=S)N1CCC(=O)N1CCCc2ccccc21` stands 0.217%; under `COc1cccc(N(C(=O)c2ccn[nH]2)C2(C(=O)Nc3c(C)cccc3C)CCCCC2)c1`, 1.18%; under `OCC1(Cc2ccccc2C(F)(F)F)CCN(Cc2cccc3cnccc23)CC1`, 20.6%.

With `C=C1/C(=C\C=C2\CCCC3(C)C2CCC3C(C)/C=C/C(O)C2CC2)CC(O)CC1O` (stereo not given), the “activity change, negative = inhibition” value is -8.26%.

Consider `Cc1noc(C)c1-c1ccc2ncnc(NCc3ccc4[nH]ccc4c3)c2c1`, for which the “activity change, negative = inhibition” value is 6.61%. Turning to `CC(=O)OCC(NC(=O)C(Cc1ccccc1)NC(=O)OC(C)(C)C)C1OC(n2ccc(=O)[nH]c2=O)C(OC(C)=O)C1OC(C)=O` (stereo not given), the “activity change, negative = inhibition” value was 10.3%. Under `COc1ccc(C2CC(O)(c3ccccc3)Oc3cc(C)cc(C)c32)cc1` (stereo not given) stands 4.13%; under `Cn1c(N)c(C(=O)COC(=O)/C=C/c2ccc(OC(F)F)cc2)c(=O)n(C)c1=O`, 5.56%. With `COc1ccc(Br)cc1C1C2C=CCC(C)C2C(=O)N1Cc1ccccc1` (stereo not given), the “activity change, negative = inhibition” value is -6.92%. For the molecule `N#CC1=C(N)Oc2c(ccc3cccnc23)C1c1ccncc1` (stereo not given), the “activity change, negative = inhibition” value is 0.687%. For `COC(=O)C1(C(C)=O)CC2=CC[C@H]3C(=O)N(c4ccccc4)C(=O)[C@H]3[C@@H]2Cc2ccccc2[C@@H]1C[N+](=O)[O-]` (stereo not given in full) the value was “inactive”.

Turning to `N#Cc1ccc(OCc2nnc(-c3ccc([N+](=O)[O-])cc3)o2)cc1`, the “activity change, negative = inhibition” value is 3.78%.

Regarding `CCOCCOC(=O)C(C)Oc1ccc(Oc2ncc(C(F)(F)F)cc2Cl)cc1` (stereo not given), the “activity change, negative = inhibition” value is -8.18%. With `CSc1ccccc1N1CCN(CCCCCC(=O)NC2CCCc3ccccc32)CC1` (stereo not given), the “activity change, negative = inhibition” value was -14.7%.

Regarding `Cc1cc(N(C)C)nc(Cl)n1`, the “activity change, negative = inhibition” value was 8.47%. For `Cc1cccc(NC(=S)NCCc2ccc(F)cc2)c1C` the value was -0.123%.
